LYPLA1 inh – LYPLA1 (human) inhibition in PME1 counter-screen. recombinant LYPLA1, FP-Rh probe fluorescence polarization. 0.16% of 320,000 active. inhibition, % at 5.9 µM. AID 2174. O75608;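 active means inhibition above the mean of all tested compounds plus 3 SD, set per campaign, cut at about 14% in these data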;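 further: inhibitors block serine hydrolase probe labeling of LYPLA1 so polarization falls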
Target sequence (O75608 whole entry, looked up): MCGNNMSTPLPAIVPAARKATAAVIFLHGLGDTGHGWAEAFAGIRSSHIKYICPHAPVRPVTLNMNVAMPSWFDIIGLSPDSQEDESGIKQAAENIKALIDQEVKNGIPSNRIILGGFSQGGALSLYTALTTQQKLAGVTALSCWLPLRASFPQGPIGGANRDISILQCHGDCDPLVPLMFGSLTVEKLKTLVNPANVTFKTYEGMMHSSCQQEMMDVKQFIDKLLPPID
GSTO1 counter – blocks human GSTO1 in RBBP9 counter-screen; 1.1% of 300,000 active; P78417; recombinant GSTO1, activity-based probe fluorescence polarization; AID 1974; inhibition, % at 5.96 µM;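 active means inhibition above the campaign mean inhibition plus 3 SD, cut at about 35% in these data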
PAD4 FP inh – inhibitors of human PAD4; AID 485272; recombinant PAD4, RCA probe fluorescence polarization; 0.41% of 330,000 active; Q9UM07; inhibition, % at 6.36 µM;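 active means percent inhibition above a cutoff equal to the mean of all tested compounds plus 3 SD, cut at about 15% in these data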
Fam108B inh – Fam108B inhibition, counter-screen for RBBP9 inhibitors; recombinant Fam108B, FP-Rh probe fluorescence polarization; AID 1947; 0.33% of 300,000 active; inhibition, % at 9.51 µM;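 active means inhibition above the screen mean inhibition plus 3 SD, computed separately per campaign, cut at about 18% in these data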;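 further: inhibitors lower polarization as less probe binds the enzyme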
PME-1 primary – blocks human protein phosphatase methylesterase 1 | inhibition, % at 5.9 µM | 0.53% of 320,000 active | AID 2130 | recombinant PME-1, FP-Rh probe fluorescence polarization;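 active means inhibition above the campaign mean of all compounds plus 3 SD, cut at about 26% in these data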;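 further: competitive labeling of PME-1 active site by serine hydrolase directed probe; inhibitors block probe labeling so polarization falls and inhibition rises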
LYPLA2 inh – blocks human lysophospholipase 2, a PME1 counter-screen | inhibition, % at 5.9 µM | recombinant LYPLA2, FP-Rh probe fluorescence polarization | AID 2177 | 0.38% of 320,000 active;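 active means inhibition above the screen-wide mean plus 3 SD, limit set per campaign, cut at about 26% in these data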
Target sequence (O95372 whole entry, looked up): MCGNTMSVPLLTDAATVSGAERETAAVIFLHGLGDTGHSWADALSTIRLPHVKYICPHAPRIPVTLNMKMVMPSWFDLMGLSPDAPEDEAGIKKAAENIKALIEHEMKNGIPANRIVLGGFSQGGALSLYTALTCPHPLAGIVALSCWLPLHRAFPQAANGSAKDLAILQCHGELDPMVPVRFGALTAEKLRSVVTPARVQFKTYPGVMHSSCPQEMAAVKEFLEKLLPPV
PAD4 confirm – confirmation of human PAD4 inhibitors; shares compounds with PAD4 FP inh; 28% of 1,200 active; recombinant PAD4, RCA probe fluorescence polarization; AID 488796; inhibition, % at 6.36 µM;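 active means mean inhibition across replicates above the hit cutoff set by the earlier primary screen, cut at about 15% in these data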;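 further: inhibitors block active-site labeling by the probe so polarization falls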
Hits are given with their value. The list is not random: actives were taken first. Their share in the collection is about 1.8%.

Results for Cc1nnc(N/N=C\c2ccc(-c3cccc(C(=O)O)c3)o2)n1N ?
LYPLA1 inh: inactive; GSTO1 counter: inactive; PAD4 FP inh: 29.7; Fam108B inh: inactive; PME-1 primary: inactive; LYPLA2 inh: inactive; PAD4 confirm: inactive

How did COc1cc(/C=C2/C(=O)N(c3ccc(C)c(C)c3)N=C2C)cc([N+](=O)[O-])c1O do in these assays?
LYPLA1 inh: inactive; GSTO1 counter: inactive; PAD4 FP inh: inactive; Fam108B inh: inactive; PME-1 primary: inactive; LYPLA2 inh: inactive

What do the screens show for `COc1cccc(/C=N/Nc2nnc(C)n2N)c1OCc1ccccc1Cl`?
LYPLA1 inh: inactive; GSTO1 counter: inactive; PAD4 FP inh: 22; Fam108B inh: inactive; PME-1 primary: inactive; LYPLA2 inh: inactive; PAD4 confirm: inactive

What do the screens show for `Cc1cc(C(=O)CSc2nc(N)cc(=O)[nH]2)c(C)n1CC1CCCO1` (stereo unspecified)?
PAD4 FP inh: 28.3; PAD4 confirm: 15.2

Results for Cc1cc(=O)[nH]c(NN)n1 ?
LYPLA1 inh: inactive; GSTO1 counter: inactive; PAD4 FP inh: 15.8; Fam108B inh: inactive; PME-1 primary: inactive; LYPLA2 inh: inactive; PAD4 confirm: inactive

How did Cc1noc(C)c1S(=O)(=O)NCc1ccc2c(c1)OCO2 do in these assays?
LYPLA1 inh: inactive; GSTO1 counter: inactive; PAD4 FP inh: 25; Fam108B inh: inactive; PME-1 primary: inactive; LYPLA2 inh: inactive; PAD4 confirm: inactive

What do the screens show for `COC(=O)[C@H](CO)NS(=O)(=O)c1ccc(C)cc1`?
PAD4 FP inh: inactive

What do the screens show for `Cc1cc(-c2nnc(SCC(=O)Nc3ccc(F)c(F)c3)n2N)n[nH]1`?
LYPLA1 inh: inactive; GSTO1 counter: inactive; PAD4 FP inh: 52; Fam108B inh: inactive; PME-1 primary: inactive; LYPLA2 inh: inactive; PAD4 confirm: inactive

What do the screens show for `COc1ccc(CCN2C(=O)CSC2=Nc2ccc(C(C)C)cc2)cc1OC`?
LYPLA1 inh: inactive; GSTO1 counter: inactive; PAD4 FP inh: inactive; Fam108B inh: inactive; PME-1 primary: inactive; LYPLA2 inh: inactive

Results for O=C(c1ccc(Cl)cc1)c1ccc(Oc2cc(NN3CCCCC3)c([N+](=O)[O-])cc2[N+](=O)[O-])cc1 ?
LYPLA1 inh: inactive; GSTO1 counter: inactive; PAD4 FP inh: inactive; Fam108B inh: inactive; PME-1 primary: inactive; LYPLA2 inh: inactive

How did CCN(C[C@H]1N[C@@](CC)(C(=O)OC)[C@H]2C(=O)N(C)C(=O)[C@@H]12)C(=O)NC(C)C do in these assays?
PAD4 FP inh: inactive

Results for O=C(CCNC(=O)c1ccccc1)Nc1ccc(Cl)c(S(=O)(=O)N2CCCCC2)c1 ?
PAD4 FP inh: 18.8; PAD4 confirm: inactive

Results for O=S(=O)(Nc1ccc(-c2csc(-c3ccccc3)n2)cc1)c1ccc(F)cc1 ?
LYPLA1 inh: inactive; GSTO1 counter: inactive; PAD4 FP inh: inactive; Fam108B inh: inactive; PME-1 primary: inactive; LYPLA2 inh: inactive

How did COc1ccc(NC(=O)NC(C(F)(F)F)C(F)(F)F)cc1 do in these assays?
LYPLA1 inh: inactive; GSTO1 counter: inactive; PAD4 FP inh: 14.8; Fam108B inh: inactive; PME-1 primary: inactive; LYPLA2 inh: inactive; PAD4 confirm: inactive

How did CCSc1ccc(-c2nn(-c3ccccc3)cc2/C=C(/C#N)C(=O)NC)cc1 do in these assays?
LYPLA1 inh: inactive; GSTO1 counter: inactive; PAD4 FP inh: 15.5; Fam108B inh: inactive; PME-1 primary: inactive; LYPLA2 inh: inactive; PAD4 confirm: 23.0

How did Cc1cc(Br)cc(C=Nc2ccc(N3CCOCC3)cc2)c1O do in these assays?
LYPLA1 inh: inactive; GSTO1 counter: inactive; PAD4 FP inh: 19.1; Fam108B inh: inactive; PME-1 primary: inactive; LYPLA2 inh: inactive; PAD4 confirm: inactive

Results for CCN(CC)c1nc(N)c2c(N)nc3c(c2c1C#N)CC(c1ccccc1)O3 (stereo unspecified) ?
LYPLA1 inh: inactive; GSTO1 counter: inactive; PAD4 FP inh: inactive; Fam108B inh: inactive; PME-1 primary: inactive; LYPLA2 inh: inactive
